According to PubChem BioAssay:
A number with no mark means an inactive call. The source made the active and inactive calls. Cut-off read from the data, not from the text of the source, unless noted: active = inhibition above about 33%; inactive = the rest.

Assays:
[1] = StAR promoter reporter inhibitors, counter-screen for LRH-1 inverse agonist project, cell-based, luminescence, high throughput (AID 651611; in the data active = inhibition above about 28%); conditions: StAR promoter luciferase reporter counterscreen, at 3.6 µM, stronger effect = higher value
[2] = molecular target: Nuclear receptor subfamily 5 group A member 2 (Homo sapiens) (UniProt O00482); assay: NR5A2 activity suppression in reporter cells – cell-based, luminescence, confirmation (AID 651613; in the data active = inhibition above about 42%;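 note: HEK293T cells co-transfected with LRH-1 and StAR promoter luciferase reporter; 0% = vehicle wells and 100% = parental cells lacking receptor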); conditions: cell-based LRH-1 luciferase reporter, inverse agonism; at 3.6 µM; stronger effect = higher value
[3] = molecular target: Steroidogenic factor 1 (Homo sapiens) (UniProt Q13285); assay: inverse agonism at SF1 nuclear receptor – cell-based, luminescence, high throughput, counter-screen for LRH-1 inverse agonist project (AID 651614; in the data active = inhibition above about 44%;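 note: cells cotransfected with StAR promoter reporter and SF1 expression vector; 0% = vehicle on cells with receptor and 100% = vehicle on cells lacking receptor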); conditions: cell-based SF1 luciferase reporter, at 3.6 µM, stronger effect = higher value
[4] = compounds suppressing VP16-driven luciferase signal – cell-based, luminescence, high throughput, counter-screen for LRH-1 inverse agonist project (AID 651615); conditions: Gal4-VP16 luciferase reporter cells, at 3.6 µM, stronger effect = higher value

Steroidogenic factor 1 (Homo sapiens), sequence (Q13285 whole entry, looked up, the tested form may be a part): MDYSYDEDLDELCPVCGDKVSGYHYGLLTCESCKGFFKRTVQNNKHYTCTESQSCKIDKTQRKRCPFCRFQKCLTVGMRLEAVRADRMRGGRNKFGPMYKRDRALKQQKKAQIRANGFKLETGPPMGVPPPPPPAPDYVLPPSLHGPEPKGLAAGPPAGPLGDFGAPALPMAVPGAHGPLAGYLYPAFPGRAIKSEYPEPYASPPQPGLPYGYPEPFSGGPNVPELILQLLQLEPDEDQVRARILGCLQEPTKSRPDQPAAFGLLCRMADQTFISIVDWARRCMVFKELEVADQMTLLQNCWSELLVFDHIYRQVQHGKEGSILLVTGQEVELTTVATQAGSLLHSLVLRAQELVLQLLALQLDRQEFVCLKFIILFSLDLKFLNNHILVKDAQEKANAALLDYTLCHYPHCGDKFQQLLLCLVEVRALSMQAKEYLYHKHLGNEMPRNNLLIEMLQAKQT
Nuclear receptor subfamily 5 group A member 2 (Homo sapiens), sequence (O00482 whole entry, looked up): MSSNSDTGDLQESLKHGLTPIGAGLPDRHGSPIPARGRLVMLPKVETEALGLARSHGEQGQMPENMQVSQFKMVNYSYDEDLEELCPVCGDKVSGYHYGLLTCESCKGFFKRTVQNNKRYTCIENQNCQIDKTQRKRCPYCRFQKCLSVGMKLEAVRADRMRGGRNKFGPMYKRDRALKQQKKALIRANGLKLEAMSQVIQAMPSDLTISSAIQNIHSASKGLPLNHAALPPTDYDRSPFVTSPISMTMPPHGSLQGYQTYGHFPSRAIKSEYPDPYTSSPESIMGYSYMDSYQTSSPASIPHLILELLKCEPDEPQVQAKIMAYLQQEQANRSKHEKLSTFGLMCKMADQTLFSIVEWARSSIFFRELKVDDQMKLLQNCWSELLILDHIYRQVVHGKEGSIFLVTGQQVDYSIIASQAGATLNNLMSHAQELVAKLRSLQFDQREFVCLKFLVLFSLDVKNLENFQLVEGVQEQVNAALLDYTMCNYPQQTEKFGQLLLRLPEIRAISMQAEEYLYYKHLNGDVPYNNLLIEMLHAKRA

**Q.** Which inhibition [1] does the source give for `N=c1sccn1CC(=O)Nc1ccc(S(N)(=O)=O)cc1` here?
**A.** 17.1%

**Q.** What about the inhibition [2] of the same compound?
**A.** 54.1% (active)

**Q.** And the inhibition [3]?
**A.** 50.5% (active)

**Q.** And the inhibition [4]?
**A.** -2.17%

**Q.** Which results are given for `O=C(Nc1ccccc1C(=O)Nc1nccs1)c1ccccc1`?
**A.** inhibition [1]: 15.4%; inhibition [2]: 52.8% (active); inhibition [3]: 47.8% (active); inhibition [4]: 2.34%

**Q.** With `CCc1ccc(N2C=C(C(=O)OC)C(c3ccc(OC)cc3)C(C#N)=C2N)cc1` (stereo not drawn) as the compound, how does the inhibition [1] read?
**A.** 48.9% (active)

**Q.** And the inhibition [2]?
**A.** 25.1%

**Q.** And the inhibition [3]?
**A.** 45.3% (active)

**Q.** What about the inhibition [4] of the same compound?
**A.** 24.5%

**Q.** With `Cc1ccc(NC(=O)CSc2nnc(-c3n[nH]c4ccccc34)n2-c2ccccc2)c(C)c1` as the compound, how does the inhibition [1] read?
**A.** 3.14%

**Q.** And the inhibition [2]?
**A.** 60.5% (active)

**Q.** What about the inhibition [3] of the same compound?
**A.** 60.3% (active)

**Q.** And the inhibition [4]?
**A.** 4.59%

**Q.** What does the source list for `Cc1ccc(NC(=O)CSc2nnc(CNC(=O)c3ccco3)n2C)c(C)c1`?
**A.** inhibition [1]: 6.66%; inhibition [2]: 58.5% (active); inhibition [3]: 51.4% (active); inhibition [4]: -7.24%

**Q.** For `CC(=O)Nc1cc(-c2ccccc2N(C)C)cn2c(-c3ccc(S(C)(=O)=O)cc3)cnc12`, which inhibition [1] is on record?
**A.** 7.26%

**Q.** And the inhibition [2]?
**A.** 49.8% (active)

**Q.** What about the inhibition [3] of the same compound?
**A.** 36.5%

**Q.** And the inhibition [4]?
**A.** -14.6%

**Q.** Which inhibition [1] does the source give for `COC(=O)Cc1sc(-c2ccccn2)nc1-c1ccccc1` here?
**A.** 11.6%

**Q.** What about the inhibition [2] of the same compound?
**A.** 61.7% (active)

**Q.** What about the inhibition [3] of the same compound?
**A.** 58.9% (active)

**Q.** What about the inhibition [4] of the same compound?
**A.** -7.62%

**Q.** Which results are given for `CCOc1ccc(CCNC(=O)COC(=O)CSc2ccccc2C)cc1OCC`?
**A.** inhibition [1]: 2.02%; inhibition [2]: 49% (active); inhibition [3]: 41%; inhibition [4]: 8.24%

**Q.** For `CCc1ccccc1NC(=O)CSc1nc2n[nH]c(C)c2c(=N)n1-c1cccc(OC)c1`, which inhibition [1] is on record?
**A.** 16.7%

**Q.** What about the inhibition [2] of the same compound?
**A.** 38.2%

**Q.** What about the inhibition [3] of the same compound?
**A.** 19.4%

**Q.** And the inhibition [4]?
**A.** -17.4%

**Q.** With `O=C(CN(Cc1ccccc1)C(=O)CCl)c1cccc(Br)c1` as the compound, how does the inhibition [1] read?
**A.** 19%

**Q.** And the inhibition [2]?
**A.** 55.7% (active)

**Q.** And the inhibition [3]?
**A.** 51.8% (active)

**Q.** What about the inhibition [4] of the same compound?
**A.** -1.2%

**Q.** With `Cn1c(SCC(=O)Nc2ccc3nc(SCC(=O)NC4CC4)sc3c2)nnc1-c1ccccc1` as the compound, how does the inhibition [1] read?
**A.** 12.3%

**Q.** And the inhibition [2]?
**A.** 59.7% (active)

**Q.** What about the inhibition [3] of the same compound?
**A.** 61.5% (active)

**Q.** And the inhibition [4]?
**A.** 2.96%

**Q.** What does the source list for `COCCn1c(SCC(=O)Nc2ccc(C(N)=O)cc2)nc2c([nH]c3ccccc32)c1=O`?
**A.** inhibition [1]: 24.6%; inhibition [2]: 64.9% (active); inhibition [3]: 61.7% (active); inhibition [4]: -64%

**Q.** For `Cc1ccc(NC(=O)c2ccc([N+](=O)[O-])o2)cc1S(=O)(=O)N1CCOCC1`, which inhibition [1] is on record?
**A.** 17.7%

**Q.** And the inhibition [2]?
**A.** 58.5% (active)

**Q.** What about the inhibition [3] of the same compound?
**A.** 58.8% (active)

**Q.** What about the inhibition [4] of the same compound?
**A.** -4.03%

**Q.** Which inhibition [1] does the source give for `S=C1Cc2ccccc2N1` here?
**A.** 56% (active)

**Q.** And the inhibition [2]?
**A.** 85.9% (active)

**Q.** What about the inhibition [3] of the same compound?
**A.** 79.5% (active)

**Q.** What about the inhibition [4] of the same compound?
**A.** 53.3% (active)

**Q.** Which inhibition [1] does the source give for `Cc1ccccc1Oc1nc2c(C)cccn2c(=O)c1/C=C(\C#N)C(=O)NC1CCS(=O)(=O)C1` (stereo not drawn) here?
**A.** 8.01%

**Q.** And the inhibition [2]?
**A.** 52.6% (active)

**Q.** And the inhibition [3]?
**A.** 51.3% (active)

**Q.** What about the inhibition [4] of the same compound?
**A.** 18.6%

**Q.** With `CC(C)[C@H](NC(=O)OCc1ccccc1)C(=O)OCC(=O)Nc1ccc(N2CCOCC2)cc1` as the compound, how does the inhibition [1] read?
**A.** 10.9%

**Q.** What about the inhibition [2] of the same compound?
**A.** 59.9% (active)

**Q.** And the inhibition [3]?
**A.** 59.2% (active)

**Q.** And the inhibition [4]?
**A.** -0.29%

**Q.** With `Cc1nn(Cc2ccc(Cl)cc2)c(C)c1NC(=O)c1cc(C(C)C)on1` as the compound, how does the inhibition [1] read?
**A.** 16.2%

**Q.** And the inhibition [2]?
**A.** 44.9% (active)

**Q.** What about the inhibition [3] of the same compound?
**A.** 64.8% (active)

**Q.** What about the inhibition [4] of the same compound?
**A.** 16%

**Q.** With `Cc1ccc(Cl)cc1N1CCN(C(=O)C(C)n2ncn3cccc3c2=O)CC1` (stereo not drawn) as the compound, how does the inhibition [1] read?
**A.** 7.03%

**Q.** What about the inhibition [2] of the same compound?
**A.** 35.4%

**Q.** What about the inhibition [3] of the same compound?
**A.** 41.2%

**Q.** What about the inhibition [4] of the same compound?
**A.** 2.84%

**Q.** Which inhibition [1] does the source give for `CC(Oc1ccc(S(=O)(=O)N2CCCC2)cc1[N+](=O)[O-])C(=O)NC(C)c1ccccc1` (stereo not drawn) here?
**A.** 4.94%

**Q.** What about the inhibition [2] of the same compound?
**A.** 52.3% (active)

**Q.** And the inhibition [3]?
**A.** 50.8% (active)

**Q.** And the inhibition [4]?
**A.** 1.83%

**Q.** Which results are given for `Cc1cc(C)nc(N/N=C/c2ccc([N+](=O)[O-])o2)n1`?
**A.** inhibition [1]: 8.46%; inhibition [2]: 57.7% (active); inhibition [3]: 42.5%; inhibition [4]: -4.48%

**Q.** Which inhibition [1] does the source give for `COc1ccc(S(=O)(=O)N2CCOCC2)cc1N=Nc1sc(N)nc1-c1ccccc1` here?
**A.** 36.4% (active)

**Q.** And the inhibition [2]?
**A.** 60.7% (active)

**Q.** What about the inhibition [3] of the same compound?
**A.** 66.3% (active)

**Q.** And the inhibition [4]?
**A.** -3.07%

**Q.** Which inhibition [1] does the source give for `N#Cc1c2ccc([N+](=O)[O-])cc2[n+]([O-])n1-c1ccccc1` here?
**A.** 58.2% (active)

**Q.** And the inhibition [2]?
**A.** 81.5% (active)

**Q.** And the inhibition [3]?
**A.** 75.4% (active)

**Q.** And the inhibition [4]?
**A.** -21.2%

**Q.** What does the source list for `Cc1cc(O)c(NC(=O)c2cc([N+](=O)[O-])ccc2Cl)cc1C`?
**A.** inhibition [1]: 35% (active); inhibition [2]: 53.6% (active); inhibition [3]: 58.8% (active); inhibition [4]: -8.66%

**Q.** Which results are given for `CC(=O)Oc1ccc(N(C(C)=O)S(=O)(=O)c2ccccc2)c2ccccc12`?
**A.** inhibition [1]: 13%; inhibition [2]: 31.6%; inhibition [3]: 34.9%; inhibition [4]: -3.17%

**Q.** Which results are given for `Cc1cc(OCC(=O)Nc2nccs2)c2c(C)c(C)c(=O)oc2c1`?
**A.** inhibition [1]: 42% (active); inhibition [2]: 74.5% (active); inhibition [3]: 66.2% (active); inhibition [4]: -127%

**Q.** With `COc1ccc(C2=Nn3c(nnc3-c3ccccc3OC)SC2)cc1OC` as the compound, how does the inhibition [1] read?
**A.** 52.6% (active)

**Q.** And the inhibition [2]?
**A.** 58.7% (active)

**Q.** What about the inhibition [3] of the same compound?
**A.** 64% (active)

**Q.** And the inhibition [4]?
**A.** 11.1%

**Q.** Which results are given for `COc1cc2c(cc1OC)CN(C(=O)c1cc(=O)c3ccccc3o1)CC2`?
**A.** inhibition [1]: 46.3% (active); inhibition [2]: 30.2%; inhibition [3]: 40.7%; inhibition [4]: 16%

**Q.** Which results are given for `COc1cccc(C2c3cc4c(cc3OC(N3CCCC3)C2C)OCO4)c1O` (stereo not drawn)?
**A.** inhibition [1]: 55% (active); inhibition [2]: 64% (active); inhibition [3]: 73.2% (active); inhibition [4]: 21.9%

**Q.** What does the source list for `COc1cccc2sc(N3CCN(C(=O)c4ccc([N+](=O)[O-])o4)CC3)nc12`?
**A.** inhibition [1]: 25.2%; inhibition [2]: 69.2% (active); inhibition [3]: 70.4% (active); inhibition [4]: -23.4%

**Q.** Which results are given for `O=C(Nc1ccc(S(=O)(=O)N2CCOCC2)cc1)c1ccc([N+](=O)[O-])o1`?
**A.** inhibition [1]: 17.6%; inhibition [2]: 57.5% (active); inhibition [3]: 65.2% (active); inhibition [4]: -5.86%

**Q.** For `CS(=O)(=O)N(CC(=O)N1CCN(Cc2ccc3c(c2)OCO3)CC1)Cc1ccc(Cl)cc1`, which inhibition [1] is on record?
**A.** 12.5%

**Q.** What about the inhibition [2] of the same compound?
**A.** 63% (active)

**Q.** What about the inhibition [3] of the same compound?
**A.** 44.9% (active)

**Q.** What about the inhibition [4] of the same compound?
**A.** 36.9% (active)

**Q.** With `Cc1cc(-c2nnc(SCC(=O)Nc3cccc(C)c3C)n2N)n[nH]1` as the compound, how does the inhibition [1] read?
**A.** 5.59%

**Q.** What about the inhibition [2] of the same compound?
**A.** 53.3% (active)

**Q.** And the inhibition [3]?
**A.** 48.2% (active)

**Q.** And the inhibition [4]?
**A.** -4.91%
